Source: PubChem BioAssay
RBX1-CUL1 inh: blocks human RBX1-Cullin-1 di-ubiquitin formation; inhibition, % at 10 µM; P62877+Q13616; in vitro K48 di-Ub FRET, acceptor:donor ratio, 45 min; hit rate 0.6% among 140,000; in the data active = inhibition above about 25%
Target sequence (P62877 whole entry, looked up): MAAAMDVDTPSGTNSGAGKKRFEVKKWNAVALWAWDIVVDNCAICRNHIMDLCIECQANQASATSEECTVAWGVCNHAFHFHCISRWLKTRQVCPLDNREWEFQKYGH
Target sequence (Q13616 whole entry, looked up): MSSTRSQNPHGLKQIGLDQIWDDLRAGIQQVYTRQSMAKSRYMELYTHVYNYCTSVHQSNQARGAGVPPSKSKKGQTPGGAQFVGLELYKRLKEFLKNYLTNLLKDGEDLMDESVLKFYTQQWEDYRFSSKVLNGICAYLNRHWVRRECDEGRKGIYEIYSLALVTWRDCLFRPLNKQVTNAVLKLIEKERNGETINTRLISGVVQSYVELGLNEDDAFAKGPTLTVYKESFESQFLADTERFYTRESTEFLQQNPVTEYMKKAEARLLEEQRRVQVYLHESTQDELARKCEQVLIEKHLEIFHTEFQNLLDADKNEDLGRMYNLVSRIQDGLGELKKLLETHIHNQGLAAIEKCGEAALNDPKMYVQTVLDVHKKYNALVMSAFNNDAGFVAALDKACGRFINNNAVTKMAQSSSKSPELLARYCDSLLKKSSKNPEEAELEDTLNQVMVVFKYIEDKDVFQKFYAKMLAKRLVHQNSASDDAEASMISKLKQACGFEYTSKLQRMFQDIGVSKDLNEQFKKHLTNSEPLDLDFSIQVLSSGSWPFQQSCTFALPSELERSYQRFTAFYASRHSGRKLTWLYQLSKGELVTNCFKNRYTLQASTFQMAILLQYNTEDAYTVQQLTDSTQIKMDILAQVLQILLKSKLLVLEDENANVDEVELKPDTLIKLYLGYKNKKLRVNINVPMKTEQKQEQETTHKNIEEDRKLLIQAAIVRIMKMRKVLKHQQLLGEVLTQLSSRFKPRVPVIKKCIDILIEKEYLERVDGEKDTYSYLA
Each line names hits and unclear results; the compound was inactive in the other large screens. The sample as a whole holds a higher share of hits than the screen did.

O=C1OC(c2ccccc2)=N/C1=C/c1cccc(OC(=O)c2cccs2)c1	none
Cc1cc(C)cc(-c2cccc3ccc4ccccc4c23)c1	none
Cc1ccc2occ(CC(=O)Nc3nnc(C(C)C)s3)c2c1	none
COc1ccc(C(=O)Nc2ccc3nsnc3c2)cc1OC	none
C=CCOc1ccc(Br)cc1/C=C/c1[nH]c(=O)[nH]c(=O)c1[N+](=O)[O-]	RBX1-CUL1 inh 42
CN(C)CCCNC(=O)c1ccc(I)cc1	none
CC(=O)N1c2ccc(S(=O)(=O)N3CCN(c4cc(Cl)ccc4C)CC3)cc2CC1C (stereo not given)	none
COC(=O)CC(NC1CCN(c2ccc(NC(=O)c3cnccn3)cc2)CC1)C(=O)OC (stereo not given)	none
O=C1/C(=C\c2cn(Cc3ccc(F)cc3)c3ccccc23)SC(=Nc2ccccc2)N1CCc1ccccc1	none
CCc1[nH]nc2c1C(c1ccc(OCc3ccccc3)cc1)C(C#N)C(=N)O2 (stereo not given)	none
O=C1NC(=S)S/C1=C/c1ccccn1	none
Cc1ccc(-n2c(-c3ccccc3)cc(/C=C3\C(=O)NC(=S)N(c4ccc(C)c(C)c4)C3=O)c2-c2ccccc2)cc1	none
O=C1C(=O)N(c2nnc(SCc3ccccc3)s2)C(c2cccs2)C1C(=O)c1cc2ccccc2o1 (stereo not given)	none
Clc1ccc2c(NCCN3CCN(CCCCCCCN4CCN(CCNc5ccnc6cc(Cl)ccc56)CC4)CC3)ccnc2c1	RBX1-CUL1 inh 26.8
COc1ccc(/C=C2\SC(=Nc3cccc(C)c3)N(c3cccc(C)c3)C2=O)cc1OC	none
O=C(Nc1ccc(F)cc1)c1sc(Cl)nc1-c1ccccc1	none
CN(CCC(=O)/C=C/c1ccc(Cl)c(Cl)c1)CCc1ccc2c(c1)OCO2	RBX1-CUL1 inh 82.6
Cc1cc(/C=C2\C(=O)NC(=S)N(c3cccc(Cl)c3)C2=O)c(C)n1-c1sc2c(c1C(=O)Nc1ccccc1)CCCC2	none
CCCCCCOc1ccccc1/C=C1\C(=O)N(c2ccc([N+](=O)[O-])cc2)N=C1c1ccccc1	none
C=CCn1c(NCCO)nc2sc3c(c2c1=O)CCC3	none
Cc1ccc(S(=O)(=O)Nc2cc(SCC(=O)O)c(O)c3ccccc23)c(C)c1	none
Cc1oc2ncnc(N3CCCCC3)c2c1C(=O)Nc1cccc(Cl)c1C	none
Cc1cc(C)nc(NS(=O)(=O)c2ccc(NC(=O)COc3ccc(Cl)cc3C)cc2)n1	none
Cc1cc(NC(=O)CCn2cc(Br)cn2)no1	none
O=C(Nc1nc(-c2ccc(Br)cc2)cs1)C1CCCCC1	none
COc1ccc(/C=N/OC(=O)c2ccccc2)cc1	none
O=C1N(c2ccccc2)N=C(c2ccccc2)C1(Br)Br	RBX1-CUL1 inh 60
CC(C)C1C(c2ccccc2)NC(c2ccccc2)CC1(O)Cc1ccccc1 (stereo not given)	none
O=C1NN(c2ccc(Cl)c(Cl)c2)C(=O)/C1=C/c1ccc(Cl)cc1	RBX1-CUL1 inh 78
Cc1cc(Cl)ccc1NC(=O)Cn1nnc2sc3c(c2c1=O)CCC(C)C3 (stereo not given)	none
O=C(O)c1cc(S(=O)(=O)O)cc(Nc2c3ccccc3nc3ccccc23)c1O	none
COc1cc(NC(=O)Cn2c(=O)nc(-c3ccccc3F)c3cc(Cl)ccc32)cc(OC)c1	none
O=c1[nH]cc(I)cc1I	none
Cc1ccc(-c2ccc(/C=C3/SC(N4CCOCC4)=NC3=O)o2)c(Br)c1	none
COC(=O)C(O)(C1C(=O)N(c2ccccc2)N=C1C)C(F)(F)F (stereo not given)	RBX1-CUL1 inh 75
CC(C)(Oc1ccc(Cl)cc1)C(=O)Nc1cccc(-c2cn3cccnc3n2)c1	none
CC1=Nc2nc3ccccc3n2C(c2cccc(Cl)c2)C1C(=O)N1CCCCC1 (stereo not given)	none
Cc1cc(/C=C2\C(=O)NC(=S)N(c3ccccc3F)C2=O)c(C)n1-c1ccc(C(=O)O)c(Cl)c1	RBX1-CUL1 inh 85.5
COc1ccc(S(=O)(=O)N2Cc3ccccc3CC2C(=O)Nc2cc(Cl)ccc2Cl)cc1 (stereo not given)	none
Cc1ccc(/C=N/NC(=O)CSc2nnc(-c3ccc(Br)cc3)n2C)cc1	none
COc1cc(NC(=O)/C=C\c2ccc(C)o2)c(OC)cc1Cl	none
Cc1c(C=C2C(=O)NC(=S)NC2=O)c2ccccc2n1CC(=O)NCc1ccco1	RBX1-CUL1 inh 62
O=C(Cn1c(=O)oc2cc(S(=O)(=O)N3CCCCCC3)ccc21)NCc1ccccc1Cl	none
Cc1cn2c(=O)cc(COc3cccc(NC(=O)c4ccccc4C)c3)nc2s1	none
O=C1c2cccn2CC1CC(=O)N1CCCCC1 (stereo not given)	none
Cc1cc(-c2ccc(C)c(S(=O)(=O)N3CCC(C)CC3)c2)on1	none
CCOc1c(/C=C(\C#N)C(N)=O)c2ccccc2n1CC	none
CCOC(=O)c1c(-c2ccc(Cl)cc2)csc1NC(=O)COc1ccc(C)c(C)c1	none
O=C1NN(c2ccc(Cl)c(Cl)c2)C(=O)/C1=C/c1cccc([N+](=O)[O-])c1	none
O=c1c(Cl)cc(Cl)nn1-c1ccccc1	none
CC1=NN(c2nc(-c3ccc(Br)cc3)cs2)C(=O)C1N=Nc1nccs1 (stereo not given)	RBX1-CUL1 inh 78
O=C1NN(c2ccc(F)c(Cl)c2)C(=O)/C1=C\c1cccc(OC(=O)c2cccs2)c1	RBX1-CUL1 inh 97
COc1cccc(NC(=O)CSc2ncnc3sc4c(c23)CCC4)c1	none
COc1ccc(C(=O)c2sc3nc4c(cc3c2N)CCCCCC4)cc1	none
O=C(O)COc1ccccc1/C=N/NC(=O)c1cc(-c2cccs2)[nH]n1	none
O=S(=O)(Nc1cc(Sc2ncn[nH]2)c(O)c2ccccc12)c1ccc2ccccc2c1	RBX1-CUL1 inh 84
Cc1ccccc1C(=O)NC1(C(F)(F)F)NC(=O)N(c2ccc(Cl)cc2)C1=O (stereo not given)	none
COc1ccc(S(=O)(=O)Nc2cccc(-c3ccc(N4CCCCC4)nn3)c2)cc1F	none
